Source: PubChem (National Center for Advancing Translational Sciences (NCATS))
DT40 TDP1 CPT: qHTS for Inhibitors of human tyrosyl-DNA phosphodiesterase 1 (TDP1): qHTS in cells in presence of CPT; Potency, µM (highest dose often 46.2 µM), inactives show at the top dose activity change, negative = growth inhibition, actives largely listed as inhibitors; chicken DT40 Tdp1-/-;hTDP1 cells + 20 nM CPT, ATP luminescence, 48 h; hit rate 12% among 420,000; AID 686979, 2013; also: potency is read from the fitted curve at half-maximal effect; nearly all actives have a fitted effect of over 55% in size
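Chicken DT40 Tdp1-/- cells complemented with human TDP1, 400 cells/well, exposed to compounds plus 20 nM camptothecin for at least 48 h at 37 C; viability read as ATP content by CellTiter-Glo luminescence.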
VP16 counter: VP16 counterscreen qHTS for inhibitors of ROR gamma transcriptional activity. AID 2546, 2010. Drosophila S2 Gal4-VP16 UAS-luciferase, luminescence, 20 h. Potency, µM (titrated, usually from 53.6 µM), for the others: top-dose activity, negative = inhibition, usual class: inhibitors. hit rate 3.5% among 310,000;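 also: Gal4-VP16 expression switched on by copper sulfate through the metallothionein promoter; potency is read from the fitted curve at half-maximal effect; nearly all actives have a fitted effect of over 50% in size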
DT40 TDP1 no CPT: qHTS for Inhibitors of human tyrosyl-DNA phosphodiesterase 1 (TDP1): qHTS in cells in absence of CPT; DT40 Tdp1-/- hTDP1 cells, no CPT, ATP luminescence, 48 h; Potency, µM (highest dose often 46.2 µM), for the others: at the highest dose activity change, negative = growth inhibition, actives largely listed as inhibitors; hit rate 15% among 420,000; AID 686978, 2013; also: potency is read from the fitted curve at half-maximal effect; nearly all actives have a fitted effect of over 55% in size
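No-CPT arm: Tdp1-/-;hTDP1 DT40 cells (400/well) plus compounds, incubated ≥48 hr at 37 °C. Readout CellTiter-Glo luminescence.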
ELG1 repair inh: qHTS screen for small molecules that inhibit ELG1-dependent DNA repair in human embryonic kidney (HEK293T) cells expressing luciferase-tagged ELG1; AID 504467, 2011; HEK293T ELG1-luciferase reporter, luminescence, 16 h; DNA damage induced by 5-fluorouridine; Potency, µM (series often up to 46.1 µM), for the others: at the highest dose activity change, negative = inhibition, hits mostly inhibitors; hit rate 2.3% among 330,000; also: potency is read from the fitted curve at half-maximal effect; nearly all actives have a fitted effect of over 55% in size
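Step one: seed 2,000 cells per well. Step two: pin-transfer compound or DMSO alongside 5-fluorouridine. Step three: incubate 16 hr, 37 °C, 5% CO2. Step four: add ONE-Glo, wait 30 min, read luminescence.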
IL-1B inflam inh: qHTS for Inhibitors of Inflammasome Signaling: IL-1-beta AlphaLISA Primary Screen; THP-1 LPS/ATP IL-1B secretion, AlphaLISA, 16 h; stronger effect = lower value; activity change, % at 57.5 µM; hit rate 4.7% among 360,000; AID 743279, 2014; in the data active = activity change below about -50%; inconclusive = mostly about -30% to -49%
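Secreted IL-1B measured by AlphaLISA bead assay after 16 h compound exposure of THP-1 cells; compounds (final up to 57.5 uM) added 1 h before LPS (250 ng/mL) and ATP (1.25 mM) stimulation; lower signal means less secretion.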
RORg inh: qHTS for inhibitors of ROR gamma transcriptional activity; Nuclear receptor ROR-gamma (Mus musculus), P51450; hit rate 5.4% among 310,000; AID 2551, 2010; Drosophila S2 Gal4-RORgamma UAS-luciferase reporter, 20 h; Potency, µM (doses to about 53.6 µM), inactives show at the top dose activity change, negative = inhibition, usual class: inhibitors; also: potency is read from the fitted curve at half-maximal effect; nearly all actives have a fitted effect of over 60% in size
Target sequence (P51450 whole entry, looked up, the tested form may be a part): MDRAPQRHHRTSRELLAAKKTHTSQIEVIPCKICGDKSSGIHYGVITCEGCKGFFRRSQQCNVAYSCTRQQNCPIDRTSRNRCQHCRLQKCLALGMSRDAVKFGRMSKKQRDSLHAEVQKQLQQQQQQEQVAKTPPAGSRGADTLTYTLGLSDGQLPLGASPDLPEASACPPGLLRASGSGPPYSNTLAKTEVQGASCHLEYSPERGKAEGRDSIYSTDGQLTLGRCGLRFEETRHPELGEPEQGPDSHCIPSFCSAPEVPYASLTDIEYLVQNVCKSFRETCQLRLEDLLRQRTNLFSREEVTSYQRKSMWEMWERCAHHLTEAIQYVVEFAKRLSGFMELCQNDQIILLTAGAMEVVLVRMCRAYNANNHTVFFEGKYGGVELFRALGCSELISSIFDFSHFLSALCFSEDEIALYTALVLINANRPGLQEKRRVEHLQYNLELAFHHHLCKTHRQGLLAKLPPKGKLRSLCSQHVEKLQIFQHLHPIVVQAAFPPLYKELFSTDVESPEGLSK
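Read-out: Photinus luciferase luminescence; inhibitors lower reporter signal. Insect Schneider cells with Gal4-ROR gamma fusion under metallothionein promoter, UAS reporter; 700 uM final copper sulfate induction, 20 hr, ambient temperature.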
* hit, by the source's call; u = inconclusive; x = not tested or not shown; ! = not active in a repeat; [ ] = dose if it differs, or a comment. The list is not random: actives were taken first. Their share in the collection is about 21%. Unless noted, calls follow the shape of the dose curve; as a rule, active = well fitted curve in the direction sought with a large enough effect; inconclusive = small, poorly fitted or top-dose-only effect, or another doubt; inactive = no such curve, though single readings can be large; an effect the other way counts as inactive or inconclusive. % is scaled to controls: 0 for no effect and ±100 for the full control effect.

SMILES | DT40 TDP1 CPT | VP16 counter | DT40 TDP1 no CPT | ELG1 repair inh | IL-1B inflam inh | RORg inh
COC(=O)C(O)(c1ccc(NC(=S)NC(=O)c2ccc(Cl)cc2Cl)c(C)c1)C(F)(F)F (stereo unspecified) | u | u | 21µM* | -24% | -21 | 8.9µM*
CC1=C2[C@H]3OC(=O)[C@@H](C)[C@@H]3CC[C@@]2(C)C=CC1=O | 0% | -8% | 1% | 19% | -11 | -3%
CCN(CC)C(=O)c1ccc(NC(=O)COc2ccc(-c3nn(C)c(=O)c4ccccc34)cc2)cc1 | 16µM* | 0% | u | u | 5 | 8%
c1cc2c(cc1NC1=NCCO1)CCCC2 | 18µM* | x | u | x | 0 | x
COc1cccc(NP2(=O)OCC(C)([N+](=O)[O-])CO2)c1 (stereo unspecified) | 6% | x | 2% | x | -1 | x
CCOC(=O)c1cc(CC)sc1/N=C/C1C(=O)NC(=S)NC1=O | -1% | -2% | 2% | 5% | 16 | -6%
N#Cc1cccc(NC(=O)N2CC[C@@]3(CCCN(C(=O)Oc4ccccc4)C3)C2)c1 | -4% | -11% | u | x | x | -23%
CCCn1c(C)c(C(=O)c2cccc3ccccc23)c2ccccc21 | 27µM*! | 7% | 13µM* | -1% | -21 | 33%
CC1=C(O)C(=O)C=C2C1=CC=C1[C@]2(C)CC[C@@]2(C)C3C[C@](C)(C(=O)O)CC[C@@]3(C)CC[C@@]12C (stereo partly specified) | 1µM* | u | 0.82µM* | x | x | 3.2µM*
CC(=O)C1=C(O)[C@@H]2[C@@H]3c4c[nH]c5cccc(c45)C[C@@H]3C(C)(C)N2C1=O | 6.7µM* | -30% | 4.2µM* | x | x | -32%
O=Cc1cn(Cc2c(F)cccc2Cl)c2ccccc12 | u | u | u | u | -24 | -41%
O=c1[nH]c(=O)n(Cl)c(=O)n1Cl | 15% | 0% | 8% | x | x | -13%[10 µM]
Cc1cccc(-n2c(-c3cccs3)nc3ccccc3c2=O)c1 | 16µM* | -7% | u | 1% | 24 | 30%
CC(C)(C)C(=O)N1Cc2ccccc2-n2nncc2C1 | u | x | -28% | x | -10 | x
CC(C(=O)c1c[nH]c2ccccc12)N1CCc2ccccc2C1 (stereo unspecified) | 16µM* | -10% | u | u | 26 | -3%[10 µM]
O=c1c2ccccc2nc(-c2cccs2)n1-c1ccccc1 | u | -8% | 23µM* | -2% | 9 | u
Cc1cccc(NC(=O)C2CCCN(S(=O)(=O)c3ccc4c(c3)oc(=O)n4C)C2)c1 (stereo unspecified) | u | -1% | u | 2% | -7 | 35%
O=C(Nc1ccc(Br)cc1)c1ccc(F)c(S(=O)(=O)N2CCCc3ccccc32)c1 | 12µM* | x | 8.2µM* | x | x | x
CN1CCN(c2ncnc3nc[nH]c23)CC1 | -2% | -20% | 15% | 4% | -2 | -4%
CCOc1cc2c(cc1OCC)-n1cccc1C(c1cc(OC)ccc1F)NC2 (stereo unspecified) | 18µM* | -2% | 16µM* | u | -2 | 9%
CN1CC[C@@]2(CCCN(C(=O)Oc3ccccc3)C2)C1 | 7% | 6% | 1% | x | x | -5%
CCC1([N+](=O)[O-])COP(=O)(NCc2cccnc2)OC1 (stereo unspecified) | 1% | x | 9% | x | 6 | x
COc1ccc(/C=C2/C(=O)NC(=S)N(C3CC3)C2=O)cc1CN1C(=O)c2ccccc2C1=O | 16µM* | -3% | 23µM* | 0% | 18 | 0%
COc1nc(NC(C)C)nc(N(C#N)CN2C(=O)c3ccccc3S2(=O)=O)n1 | 23µM* | u | -82% | 10% | u | u
